# Several values for one entry are separate records, joined by “and”; a condition that tells them apart may be missing. Equal values may be shown once. The panel holds about 83,000 compounds, 20% with a hit somewhere; the sample as a whole holds those more often.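 Treatment: one concentration, 48 hours, 96-well format. Scoring: percent growth, with anything below 10 considered active.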 Values without a mark were called inactive. Activity calls are given as the source filed them.
# System: MDA-MB-468 breast
# Experiment: NCI-60 one-dose screen, 48 h (100 = growth as untreated, 0 = no growth, -100 = all killed)
# Conditions: 10 µM unless noted
row,Compound,growth
1,CCCCCCCCCCCC(=O)OC(C)C(=O)NCCCC (stereo not given),105%
2,Cc1cc(SCc2ccc(Cl)cc2Cl)nc(SCc2ccc(Cl)cc2Cl)n1,104%
3,CCOC(=O)C(CC)n1c(=O)c2cc(OC)c(OC)cc2c2cnc3[nH]ccc3c21 (stereo not given),84.2%
4,COc1ccc(/C(C)=C(\c2ccc(Cl)cc2)c2ccc(OCCCN(C)C)cc2)cc1F,75.7%
5,CCOC(=O)c1cc2c(n1C)-c1nc(NC(C)=O)sc1CCC2,79.8%
6,N#C/C(=C/C=C/c1cccc(Cl)c1)S(=O)c1ccccc1 (stereo not given),-46% (active)
7,COc1ccc(-c2cc(-c3nnc(SCC(=O)Nc4ccc(/C(C)=N\O)cc4)o3)c3ccccc3n2)cc1,106%
8,CN1C(=O)N(C)C2(c3ccccc3)n3c(s/c(=C\c4ccccc4)c3=O)=NNC12c1ccccc1 (stereo not given),80.8%
9,COc1nc(=O)n(C2C=CC(=O)O2)cc1F (stereo not given),11.9%
10,Cc1cccc2c3c(sc12)C(c1ccc(Cl)cc1)c1c(nc(CC(=O)Nc2ccccc2)[nH]c1=O)O3 (stereo not given),9.75% (active)
11,COc1cccc(C(=O)Nc2cccc(NC(=O)c3ccccn3)c2)c1,105%
12,O=C1c2cc3c(cc2-c2c1c1ccc(Cl)cc1c(=O)n2CCCN1CCOCC1)OCO3,31.6%
13,Cc1c2ccccc2c(C)c2c1ccc1ccccc12,20.5%
14,COc1ccc(C2CC(c3ccc(Nc4nc(Nc5ccc(F)cc5)nc(Nc5ccc(Cl)cc5)n4)cc3)=NN2C(C)=O)cc1 (stereo not given),104%
15,CCOc1ccc2nc(C)cc(Nc3ccc(Br)cc3)c2c1,100%
16,CCOC(=O)CC/C(C)=N\Nc1ccc([N+](=O)[O-])cc1,83.2%
17,CS(=O)(=O)Nc1cncc(-c2ccc3ncnc(Nc4ccc(F)c(Cl)c4)c3c2)c1,-30.3% (active)
18,COC(=O)C(OC(C)=O)C(OC(C)=O)c1ccc(OC)c(OC)c1 (stereo not given),108%
19,CCOC(=O)C1=C(C)NC(=O)NC1c1ccc(OCC(=O)N/N=C/c2ccc(Cl)cc2)cc1 (stereo not given),96.5%
20,COc1ccc2oc3c(C)c4c(c(C)c3c2c1)C(=O)N(Cc1ccccc1)C4=O,100%

row,Compound,growth
1,Cc1c(Cl)cccc1C(=O)Nc1nc2c(s1)CN(C(=O)c1ccc(C(F)(F)F)cc1)CC2,17.7%
2,CCOC(=O)Nc1ccc2nc(-c3cscn3)[nH]c2c1,-2.03% (active)
3,CCCCCCCCN(CCCCCCCC)CC(O)c1cc(-c2ccccc2)nc2ccc(OC)cc12 (stereo not given),104%
4,CCCCCCCn1cc2c(N[C@H](C)c3ccccc3)ncnc2n1,119%
5,O=C(Nc1ccc(N=Cc2c(O)[nH]c3ccccc23)cc1)Nc1nccs1,-2.28% (active)
6,C=C1c2c(Cl)ccc(O)c2C(O)=C2C(=O)[C@]3(O)C(O)=C(C(N)=O)C(=O)[C@@H](N(C)C)[C@@H]3[C@@H](O)[C@H]12,-4.52% (active)
7,c1ccc(-c2nnc(Nc3ccc4c(c3)OCCO4)o2)c(NCc2ccncc2)c1,-33.4% (active)
8,Nc1ccc(-c2nnc(SCc3ccc(O)c4ncccc34)o2)cc1,-20.7% (active)
9,Clc1nnc2c3ccccc3ccn12,101%
10,CCCCCc1cc[n+](CC(=O)c2ccc([N+](=O)[O-])cc2)cc1,11.8%
11,COc1ccc(C(=O)/C=C/c2ccccn2)c(O)c1,57.1%
12,CCOc1cc2ncc(C#N)c(Nc3ccc(F)c(Cl)c3)c2cc1NC(=O)/C=C/CN(C)C,-43.9% (active)
13,COc1cc(/C=C/c2nc(Nc3ccc(S(=O)(=O)Nc4cc(C)on4)cc3)c3ccccc3n2)ccc1O,-7.09% (active)
14,CCCn1cnc2c(c1=N)C(c1ccc(Cl)cc1)c1sc3c(F)cccc3c1O2 (stereo not given),42.4%
15,CN(C)c1ccc(C(=N)c2ccc(N(C)C)cc2)cc1,-45.5% (active) and -18.9% (active)
16,FC(F)(F)c1ccc(-c2cnc(Cl)nc2NC2CCCCCC2)cc1,-4.8% (active)
17,CC(=[N-])N1CCC[C@@H](Nc2c3ccccc3nc3ccccc23)C1.[Cl][Pt].[NH-]CCC[NH-],-10.4% (active)
18,N#CC(Cc1cccc2ccccc12)c1cc2ccccc2[nH]1 (stereo not given),93.2%
19,C=CCn1c(SCC(=O)Nc2ccc(C(=O)/C=C/c3cc(OC)c(OC)c(OC)c3)cc2)nnc1-c1ccc(Cl)cc1,2.35% (active)
20,CC(O)c1cccc(/C(N)=N/C(N)=N/c2nc3ccccc3s2)c1 (stereo not given),103%

# From PubChem BioAssay (NCI)
